Assay [1] is described as follows: BET inhibitor-based combinations targeting novel dependencies in MECOM-rearranged (r) AML: SET-2 cell line (AID 2202231). Also: nearly all actives have a fitted effect of over 35% in size.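 As to viability: plate controls were DMSO treated cells for no effect and wells without cells for full effect.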 The note with it: SET-2 AML cells viability, CellTiter-Glo luminescence, 48 h; viability: hits give low values, concentration not given here. The procedure, abridged: (§1)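 Luminescent ATP readout (CellTiter-Glo) after 48 hr drug exposure gives viability. Curves span 11 concentrations and are normalized to DMSO and empty wells. Activity is reported as area under the curve and its Z-transform within each cell line.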
For orientation: Cellular ATP, detected with luciferase, serves as a proxy for viable cell number.

Assay [2] can be described thus: BET inhibitor-based combinations targeting novel dependencies in MECOM-rearranged (r) AML: OCI-AML3 cell line (AID 2202232). Also: nearly all actives have a fitted effect of over 35% in size.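 As to viability (% of control): plate controls were DMSO vehicle wells for no effect and wells without cells for full effect.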 The note with it: CellTiter-Glo luminescence, 48 h; Potency: OCI-AML3 viability; series mostly up to 46 µM. The procedure, abridged:
as §1

Assay [3] is described as follows: BET inhibitor-based combinations targeting novel dependencies in MECOM-rearranged (r) AML: MV-4-11 cell line (AID 2202233). Also: nearly all actives have a fitted effect of over 45% in size.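 As to viability, % of control: plate controls were DMSO for no effect and blank wells for full effect.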 The note with it: MV-4-11 AML viability, CellTiter-Glo luminescence, 48 h; series mostly up to 46 µM. The method in brief:
(§2)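 Luminescent ATP readout (CellTiter-Glo, 15 min at room temperature) after 48 hr drug exposure gave viability. Dose-response curves, normalized to DMSO and empty-well controls, were summarized as area under the curve and its mean-centred Z-score.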

A short description of assay [4]: BET inhibitor-based combinations targeting novel dependencies in MECOM-rearranged (r) AML: HNT-34 cell line (AID 2202234). Also: nearly all actives have a fitted effect of over 35% in size.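 As to viability (% of control): plate controls were vehicle wells for no effect and cell-free wells for full effect.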 The following applies: HNT-34 AML viability, CellTiter-Glo luminescence, 48 h; series mostly up to 46 µM. The method in brief: as §2
The nature of assay [5]: BET inhibitor-based combinations targeting novel dependencies in MECOM-rearranged (r) AML: AML-191 cell line (AID 2202236; also: nearly all actives have a fitted effect of over 35% in size;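 as to viability (% of control): plate controls were vehicle wells for no effect and wells without cells for full effect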). The note with it: AML-191 viability, CellTiter-Glo luminescence, 48 h; series mostly up to 46 µM. The procedure, abridged: as §1
The nature of assay [6]: BET inhibitor-based combinations targeting novel dependencies in MECOM-rearranged (r) AML: AML-194 cell line (AID 2202237; also: nearly all actives have a fitted effect of over 40% in size;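 as to viability (% of control): plate controls were vehicle wells for no effect and wells without cells for full effect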). The note with it: AML-194 (MECOM-r AML) viability, CellTiter-Glo, 48 h; series mostly up to 46 µM. The method in brief:
as §1

Assay [7] is described as follows: BET inhibitor-based combinations targeting novel dependencies in MECOM-rearranged (r) AML: UCSD-AML1 cell line (AID 2202235). Also: nearly all actives have a fitted effect of over 40% in size.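 As to viability (% of control): plate controls were DMSO vehicle wells for no effect and blank wells for full effect.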 The following applies: UCSD-AML1 AML cells viability, CellTiter-Glo, 48 h; series mostly up to 46 µM. The method in brief: as §2

Results filed as inconclusive are left out. A number with no mark means an inactive call. Calls of active or inactive are those of the source. Calls follow the shape of the dose curve; as a rule, active = well fitted curve in the direction sought with a large enough effect; inconclusive = small, poorly fitted or top-dose-only effect, or another doubt; inactive = no such curve, though single readings can be large; an effect the other way counts as inactive or inconclusive.

The viability is a read-out of living cells in per cent, often relative to untreated cells.
Potency is read from the fitted curve at half-maximal effect.

As for `C=C1C(=O)O[C@@H]2[C@H]3C(C)=CC[C@@]34O[C@@]4(C)CC[C@@H]12`, the Potency in assay [1] is 9340 nM (active); in assay [2], 8330 nM (active); in assay [3], 7420 nM (active); in assay [4] it was 10500 nM (active); in assay [5], 13200 nM (active); in assay [6], 13200 nM (active).

With `CC(=O)NCC(=O)N1[C@@H]2CC[C@H]1c1ccc(Nc3ncc(C(F)(F)F)c(NC4CCC4)n3)cc12`, the Potency is 4170 nM (active) in assay [1]; 14800 nM (active) in assay [2]; 41.7 nM (active) in assay [3]; 662 nM (active) in assay [4]; 833 nM (active) in assay [5].

For `COc1cc(N2CCN(C)CC2)ccc1Nc1ncc2c(n1)N(C)c1ccccc1C(=O)N2C`, the Potency in assay [1] was 16600 nM (active); in assay [2], 2350 nM (active); in assay [3], 1320 nM (active); in assay [4], 16600 nM (active); in assay [5], 18600 nM (active); in assay [6] it was 20900 nM (active).

Turning to `CN1CCN(C(=O)[C@H]2[C@@H](C(=O)O)[C@H]3CC[C@@H]2O3)CC1`, the viability in assay [1] was 113%. Also, the viability (% of control) in assay [2] was 112% [at 8.46 µM]; in assay [7], 104% [at 8.46 µM]; in assay [5] it was 93.9% [at 8.46 µM]; in assay [6], 96.1% [at 8.46 µM]. The viability, % of control in assay [3] is 111% [at 8.46 µM].

In the case of `COc1cc(O)c2c(c1)C1OC1C[C@H](O)[C@H](O)C(=O)C=CC[C@H](C)OC2=O` (some centres not stated), the Potency in assay [1] is 5900 nM (active); in assay [2], 742 nM (active); in assay [3], 132 nM (active); in assay [7], 1480 nM (active); in assay [5], 1320 nM (active); in assay [6] it was 1480 nM (active).

With `CN(C)Cc1ccc(S(=O)(=O)n2ccc(/C=C/C(=O)NO)c2)cc1`, the Potency was 3720 nM (active) in assay [1]; 5250 nM (active) in assay [2]; 2350 nM (active) in assay [3]; 4680 nM (active) in assay [7]; 4170 nM (active) in assay [5]; 5900 nM (active) in assay [6].

Regarding `CCNCCS(=O)(=O)NC[C@@]1(c2ccccc2)SC(NC(=O)C(C)(C)C)=NN1C(=O)C(C)(C)C`, the Potency is 118 nM (active) in assay [1]; 4.2 nM (active) in assay [2]; 4.2 nM (active) in assay [3]; 4.7 nM (active) in assay [7]; 20.9 nM (active) in assay [5].

On to `Nc1cccc2c1CN([C@H]1CCC(=O)NC1=O)C2=O`, for which the viability in assay [1] is 111%. Besides, the Potency entry in assay [2], in assay [3] and in assay [6] was “inactive” in each case. In assay [4], the Potency is 1180 nM (active).

For `CN(Cc1ccc(/C=C/C(=O)NO)cc1)CC12CC3CC(CC(C3)C1)C2`, the Potency in assay [1] was 105 nM (active); in assay [2] it was 148 nM (active); in assay [3], 93.4 nM (active); in assay [7], 132 nM (active); in assay [5], 148 nM (active).

For `COc1ccc([C@@H](O)[C@@H](C)Oc2ccc([C@H]3O[C@H](c4ccc(O[C@H](C)[C@H](O)c5ccc(OC)c(OC)c5)c(OC)c4)[C@H](C)[C@H]3C)cc2OC)cc1OC`, the Potency in assay [1] is 13200 nM (active); in assay [2], 1050 nM (active); in assay [3], 4170 nM (active); in assay [7], 18600 nM (active); in assay [5], 18600 nM (active).

In the case of `CCCCc1ccc2nc(NC(=O)OC)[nH]c2c1`, the Potency in assay [1] was 263 nM (active); in assay [2] it was 148 nM (active); in assay [3], 186 nM (active); in assay [7] it was 118 nM (active); in assay [5], 118 nM (active); in assay [6], 105 nM (active).

Regarding `Cc1cc(-c2cnn3c(NCC4CC(C)(O)C4)cc(Oc4cccnc4)nc23)ccc1C(=O)NC1CC1` (configuration not stated), the Potency in assay [1] was 1180 nM (active); in assay [2], 263 nM (active); in assay [3], 332 nM (active); in assay [4] it was 934 nM (active); in assay [6], 1050 nM (active).

On to `CCC[C@@H]1C[C@@H](C(=O)N[C@@H]([C@H]2O[C@H](SC)[C@H](O)[C@@H](O)[C@H]2O)[C@H](C)Cl)N(C)C1`, for which, in assay [1], the viability is 110%. The Potency entry in assay [2], in assay [3], in assay [4] and in assay [6] was “inactive” each time.

`Cn1cc(/C=C/C(=O)c2cccc(F)c2)cc1/C=C/C(=O)NO`: the Potency was 1480 nM (active) in assay [1], 3320 nM (active) in assay [2], 4680 nM (active) in assay [3] and 4170 nM (active) in assay [7].

`C[C@]12CCC3=C4CCC(=O)C=C4CC[C@H]3[C@@H]1CC[C@@]2(O)CC#N`: the viability in assay [1] was 108%. Also, the Potency result in assay [2], in assay [3], in assay [7], in assay [5] and in assay [6] was “inactive” throughout.

For `NS(=O)(=O)c1ccc(S(=O)(=O)Nc2cccc3c(Cl)c[nH]c23)cc1`, the Potency in assay [1] is 14800 nM (active); in assay [2] it was 2950 nM (active); in assay [3] it was 590 nM (active); in assay [7] it was 2350 nM (active).

For the compound `C=C1C(=O)OC2/C=C(/C)CC/C=C(/C)CCC12` (configuration not stated), the Potency was 20900 nM (active) in assay [1]; 18600 nM (active) in assay [2]; 14800 nM (active) in assay [3]; 26300 nM (active) in assay [7]; 26300 nM (active) in assay [5].

Regarding `NS(=O)(=O)Oc1ccc2c3c(c(=O)oc2c1)CCCCC3`, the viability in assay [1] is 105%. Besides, the Potency entry in assay [2], in assay [3], in assay [7], in assay [5] and in assay [6] was “inactive” in each case.

With `Cn1c(NCCN(CCO)CCCc2ccc([N+](=O)[O-])cc2)cc(=O)n(C)c1=O`, in assay [1], the viability is 114%. The Potency entry in assay [2], in assay [3], in assay [7], in assay [5] and in assay [6] was “inactive” throughout.

Take `COc1ccc(S(=O)(=O)Nc2cc(-c3csc(C#N)c3)ccc2C)cc1`: the Potency in assay [1] was 209 nM (active); in assay [2], 148 nM (active); in assay [3], 235 nM (active); in assay [7] it was 148 nM (active); in assay [5] it was 132 nM (active); in assay [6], 332 nM (active).

`CC(C)NC(=O)C1CCC(n2c(NC(=O)c3ccc(F)cc3)nc3ccc(CN4CCC(C(C)(C)O)CC4)cc32)CC1` (configuration not stated): the viability in assay [1] is 121%. In addition, the Potency in assay [2] is 3620 nM (active); in assay [3] it was 1820 nM (active). Moreover, in assay [7], the Potency entry is “inactive”.

Source of the values: PubChem BioAssay (NCATS).
